From PubChem
Marburg entry – blocks Marburg virus binding or cell entry; Marburg virus pseudotype entry/binding inhibition, cell-based; Potency, µM (highest dose often 49.2 µM), inactives show top-dose activity change, negative = inhibition, actives largely listed as inhibitors; hit rate 6.5% among 18,000; AID 720532
LASV entry inh – Lassa virus entry inhibition. Lassa virus pseudotyped entry inhibition, cell-based qHTS. Potency, µM (top dose mostly 49.2 µM), without a hit: at the top dose activity change, negative = inhibition, usual class: inhibitors. hit rate 4.1% among 18,000
* = called active by the depositor; ? = inconclusive; nt = not tested or not shown; ! = not active in a repeat; [ ] = remark or other dose. Sampled rows, rich in hits. Any-hit rate of the full collection: about 8%. Calls come from the whole dose curve; tested in HEK293 cells. % is set by controls: 0 for no effect and ±100 for the full control effect; potency is the fitted concentration of half-maximal effect.

SMILES | Marburg entry | LASV entry inh
CN1CCN(c2ccnc(-c3ccccc3C(F)(F)F)n2)CC1 | -24% | 4%
CN(C)CCC(c1ccc(Br)cc1)c1ccccn1 (configuration not stated) | 10µM* | -5%
C[C@H]1O[C@@H](O[C@H]2[C@@H](O)C[C@H](O[C@H]3[C@@H](O)C[C@H](O[C@H]4CC[C@]5(C)C6CC[C@]7(C)[C@@H](C8=CC(=O)OC8)CC[C@]7(O)C6CC[C@@H]5C4)O[C@@H]3C)O[C@@H]2C)C[C@H](O)[C@@H]1O (some centres not stated) | ? | 0.0025µM*
COc1ccccc1C(=O)N(Cc1cc2cc3c(cc2nc1N(C)C)OCO3)CC1CCCO1 (configuration not stated) | 13µM* | 11µM*
COc1ccc(C(=O)Nc2ccccc2CCC2CCCCN2C)cc1 (configuration not stated) | ? | 2%
CC(C)(C#N)O[C@H]1OC(CO)C(O)C(O)C1O (some centres not stated) | -1% | -15%
CCN1C(=O)NC(c2cccs2)C(C(=O)OC)=C1C (configuration not stated) | 1%[8.59 µM] | -14%[8.59 µM]
COc1cc2c(c(OC)c1OC)-c1ccc(O)c(=O)cc1C(NC(C)=O)CC2 (configuration not stated) | ? | -10%
CCN1CCC[C@H]1CNC(=O)c1c(O)c(Cl)cc(Cl)c1OC | 14% | -2%
CO[C@H]1[C@H](NC(=O)c2cccc(F)c2)c2ccccc2C12CCN(Cc1ccco1)CC2 | -2% | -5%
CC(C)c1cc(/C=C(\C#N)C(=O)NCCCc2ccccc2)cc(C(C)C)c1O | ? | 25µM*
COc1ccc2c3c1OC1C[C@@H](O)C=C[C@@]31CCN(C)C2 (some centres not stated) | 2% | -3%
CC12C=C(C=CC=Cc3ccco3)C(C)(C1)C(C=Cc1ccco1)CC2=O (configuration not stated) | -19%[8.59 µM] | 0%[8.59 µM]
COc1ccc(COc2cc(-c3cccc(OC)c3)nc3ccc(NC(C)=O)cc23)cc1 | 11% | -14%
COc1ccccc1N1CCN(CCCCNC(=O)c2ccc(-c3ccc(C(C)=O)cc3)cc2)CC1 | ? | 11%
CCCCN(CCCC)C(=S)[S-].CCCCN(CCCC)C(=S)[S-].[Zn+2] | 6.3µM* | 11µM*
CC(C)(C)c1ccc(S(=O)(=O)/C=C\C#N)cc1 | 16µM* | 35µM*
C=C/C(=C/C(=O)C[C@H](C)C[C@@H](C)CC[C@H](O)[C@H](C)C(=O)C[C@@H](O)[C@H](C)[C@@H](C)OC(=O)C[C@@H](O)C1=C(C)C(=O)OC1=O)CC | 2.5µM* | 2µM*
O=C(NCCCCc1ccccc1)c1cccc(NC(=O)c2ccccc2)c1 | -14% | -16%
O=C(O)c1cc(N(Cc2ccccc2O)Cc2cc(O)ccc2O)ccc1O | 20µM*! | ?
C=CCNC1=C2C[C@@H](C)C[C@H](OC)[C@H](O)[C@@H](C)/C=C(\C)[C@H](OC(N)=O)[C@@H](OC)/C=C/C=C(\C)C(=O)NC(=CC1=O)C2=O | 1.8µM* | 2.2µM*
COC(=O)Nc1nc2ccc(C(=O)c3ccccc3)cc2[nH]1 | ? | -32%[17.8 µM]
CCC1=CC2CN3CCc4c([nH]c5ccccc45)[C@@](C(=O)OC)(C2)[C@@H]13 | 7.9µM* | ?
CCc1cc(OC)c(C[C@H](C)N)cc1OC | ? | -13%[107 µM]
NC(=NCc1ccccc1)NC(=O)c1nc(Cl)c(N)nc1N | 25µM*! | ?
SMILES | Marburg entry | LASV entry inh
Nc1cc(Cl)c(NC2=NCCN2)c(Cl)c1 | 25% | -2%
COc1ccc(S[C@@H]2C[C@@H](C(=O)Nc3ccc4nccnc4c3)N(C3Cc4ccccc4C3)C2)cc1 | -6% | 3.2µM*
COCC#CCN1CCCCC1c1cccnc1 (configuration not stated) | -2% | 9%
COc1ccc2c3c1O[C@H]1C(=O)CC[C@@]4(O)C(C2)N(CC2CC2)CCC314 (some centres not stated) | ? | -7%
C=CC[C@](C)(Nc1ccc(OC)cc1)C(=O)OCC | -19% | -2%
CN(C)CC/C=C1\c2ccccc2Sc2ccc(Cl)cc21 | 11µM*! | 28µM*!
CCOc1ccc(C(=O)OCCN(CC)CC)cc1 | -7% | -11%
CCCC(=O)OC[C@H]1CN(C2CCCC2)S(=O)(=O)c2c(F)cccc2O1 | 22% | 10%
COC(=O)C(O)C(O)(CCC(C)C)C(=O)OC1C(OC)=CC23CCCN2CCc2cc4c(cc2C13)OCO4 (configuration not stated) | 0.004µM* | 0.13µM*
CCCCN1CCC[C@@H]1CNC(=O)c1cc(C#N)c2ccccc2c1OC | 14µM* | ?
COc1cc(CN2CCOc3ccc(CN4CCC(Oc5cccnc5)CC4)cc3C2)ccc1F | ? | -10%
COC(=O)[C@@H](N)CCCN=C(N)N[N+](=O)[O-] | 18% | 11%
CC(=O)N[C@@H](CSC/C=C(\C)CC/C=C(\C)CC/C=C(\C)CCC=C(C)C)C(=O)O | 21% | -1%
Clc1ccc(C2(Cn3cncn3)OCCO2)c(Cl)c1 | -10% | -19%
COCCCC/C(=N\OCCN)c1ccc(C(F)(F)F)cc1 | 14µM* | -17%
Oc1cc(-c2nc3ccccc3s2)cc2c1OCCN(Cc1cccn1-c1nccs1)C2 | -9% | -23%
CC(C)c1nc(C(=O)N2CCOc3ccc(CN4CCN(c5ccccn5)CC4)cc3C2)cs1 | ? | -25%
C[C@]12C=CC(=O)C=C1CC[C@@H]1[C@@H]2CC[C@@]2(C)[C@H]1CC[C@]2(C)O | -7% | -13%
COc1ccc2c(c1)OC/C(=C\c1ccc(OC)c(O)c1)C2=O | 13µM* | -17%
N#CC(C#N)=C(N)/C(C#N)=C/c1ccc2[nH]ccc2c1 | 17% | 8%
C[C@]12CC[C@H]3[C@@H](CC[C@@]45O[C@@H]4C(O)=C(C#N)C[C@]35C)[C@@H]1CC[C@@H]2O | -11% | -8%
CC1O[C@@H](OC2CC[C@@]3(C=O)C4CC[C@]5(C)C(C6=CC(=O)OC6)CC[C@@]5(O)C4CC[C@]3(O)C2)C(O)C(O)C1O (some centres not stated) | 0.2µM* | 0.25µM*
CCCC[C@@H](NC(=O)[C@@H](Cc1cn(C(=O)OC)c2ccccc12)NC(=O)[C@H](CC(C)(C)C)NC(=O)N1[C@H](C)CCC[C@@H]1C)C(=O)O | 8% | -13%
CSCC[C@H](NC(=O)[C@@H](NC(=O)CNC(=O)[C@H](CC(=O)O)NC(=O)[C@H](CCSC)NC(=O)[C@@H](N)Cc1ccc(O)cc1)[C@@H](C)O)C(=O)N[C@@H](CO)C(=O)N[C@@H](CCC(N)=O)C(=O)N[C@H](C(=O)O)C(C)C | 11% | -14%
C[C@@H](N)C(=O)c1ccccc1 | 1%[107 µM] | -2%[107 µM]
SMILES | Marburg entry | LASV entry inh
CCN(CC)c1ccc(C(=C2C=CC(=[N+](CC)CC)C=C2)c2ccccc2)cc1 | 0.28µM* | 0.32µM*
Oc1cc(Cl)ccc1Oc1ccc(Cl)cc1Cl | 35µM*! | 25µM*!
CN(C(Cc1ccc(OS(=O)(=O)c2cccc3cnccc23)cc1)C(=O)N1CCN(c2ccccc2)CC1)S(=O)(=O)c1cccc2cnccc12 (configuration not stated) | ? | 10µM*
O=c1oc2ccccc2c(O)c1Cc1c(O)c2ccccc2oc1=O | -23%[17.8 µM] | 7.9µM*!
CC12CC3CC(C)(C1)CC(N)(C3)C2 | -11% | 35µM*!
O=C1CCC(c2ccc(-n3ccnc3)cc2)=NN1 | -10% | 0%
Clc1ccc(C(OCCN2CCCCC2)c2ccccc2)cc1 (configuration not stated) | 13µM* | ?
COc1ccc([C@H]2Sc3ccccc3N(CCN(C)C)C(=O)[C@H]2OC(C)=O)cc1 | -15%[17.8 µM] | ?
Oc1ccc(Cl)cc1 | -16% | -4%
C[C@@H]1CCC2C(C)(C)C3CC21CC[C@@]3(C)O (some centres not stated) | -2% | -23%
